Bioassay records deposited in PubChem by National Center for Advancing Translational Sciences (NCATS).
Most compounds without a hit are left out; they make up all but 12% or so of the library.
Pf growth 96h: P. falciparum growth inhibition at 96 hours | P. falciparum luciferase reporter growth, 96 h | Potency, µM (series often up to 28.7 µM), for inactives: at the top dose activity change, negative = inhibition, most hits filed as inhibitors | actives 6.9% (n = 320,000) | AID 504834; also: % is scaled to controls: 0 for no effect and ±100 for the full control effect
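P. falciparum expressing integrated firefly luciferase, in erythrocytes at 2% hematocrit, 0.05% parasitemia, incubated with compounds 96 h at 37 C, 5% CO2. Growth inhibition read as loss of luminescence; two-generation exposure targets delayed-death apicoplast inhibitors.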
HCV inh: HCV inhibition; Huh7.5.1 HCVcc-Cre infection, luciferase reporter, 44 h; actives 3.4% (n = 340,000); Potency, µM (doses to about 41.8 µM), for the others: at the highest dose activity change, negative = inhibition, actives largely listed as inhibitors; AID 651820; also: % is scaled to controls: 0 for no effect and ±100 for the full control effect
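Infectious HCV cell culture screen: compound-treated cells (1,000/well, pre-plated 4 h) are infected with HCVcc-Cre at roughly 0.5 moi and grown 44 h. Infection is quantified by luciferase signal after 15 min substrate incubation at room temperature.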
Pf growth 48h: P. falciparum growth inhibition at 48 hours (one generation). AID 504832. actives 5.9% (n = 310,000). Potency, µM (highest dose often 28.7 µM), inactives show at the highest dose activity change, negative = inhibition, most hits filed as inhibitors. P. falciparum luciferase growth in erythrocytes, 48 h; also: % is scaled to controls: 0 for no effect and ±100 for the full control effect
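Erythrocytes infected with P. falciparum carrying an integrated firefly luciferase reporter (2% hematocrit, 0.1% parasitemia final) were exposed to compounds in RPMI 1640 with 0.5% Albumax at 37 C, 5% CO2. Growth inhibition was scored as reduced luminescence.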
SARS PLP yeast: SARS-CoV PLP inhibition in yeast; AID 485353; actives 0.19% (n = 330,000); S. cerevisiae expressing SARS-CoV PLpro, growth rescue; Potency, µM (series often up to 32.9 µM), for inactives: at the top dose activity, positive = growth rescue, most hits filed as activators; calls by dose curve; also: 0% is about no effect; nearly all actives have a fitted effect of over 55% in size
NS1 inh: blocks influenza NS1 protein function; Potency, µM (titrated, usually from 46.1 µM), for the others: at the top dose activity, positive = more growth; actives 0.4% (n = 270,000); calls by dose curve; also: actives are rising curves; nearly all actives have a fitted effect of over 50% in size
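Compounds were scored for reversing the slow growth caused by influenza A NS1 in S. cerevisiae, measured by optical density at 600 nm. Assay medium contained 2% galactose at pH 6.0; NS1-free yeast of the same strain were the positive control.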
AMA1 RON2 block: AMA1-RON2 (P. falciparum) interaction inhibition; AlphaScreen AMA1-biotinylated RON2 peptide binding; Potency, µM (top dose mostly 58.2 µM), inactives show at the highest dose activity change, negative = inhibition, hits mostly inhibitors; actives 0.2% (n = 360,000); AID 720542;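 also: 0% = vehicle wells and -100% = peptide control; nearly all actives have a fitted effect of over 45% in size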
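AMA1 (3D7) with his tag at 25 nM final met compounds first, then biotinylated RON2 peptide at 25 nM; detection used donor plus acceptor beads, 10 µg/mL apiece, read by AlphaScreen after 30 min at room temperature.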
* hit, by the source's call; u = inconclusive; x = not tested or not shown; [ ] = remark or other dose. Unless noted, calls follow the shape of the dose curve; as a rule, active = well fitted curve in the direction sought with a large enough effect; inconclusive = small, poorly fitted or top-dose-only effect, or another doubt; inactive = no such curve, though single readings can be large; an effect the other way counts as inactive or inconclusive. Potency is read from the fitted curve at half-maximal effect.

SMILES	Pf growth 96h	HCV inh	Pf growth 48h	SARS PLP yeast	NS1 inh	AMA1 RON2 block
CCOC(=O)c1ccccc1NC(=O)Cc1c(C(=O)O)n(C)c2ccccc12	24.9%	6.2%	-2.8%	0.3%	13.6%	-10.5%
O=[As]O[As]=O (stereo not drawn)	1.9µM*	x	1.9µM*	x	x	x
CCC(C)NC(=S)Nc1ccc2nc(N3CCOCC3)cc(C)c2c1 (stereo not drawn)	30.3%	11.2µM*	11.8%[0.00184 µM]	-2.8%	-6.8%	4.1%
Cn1cc(/C=C/C(=O)N2CCCC(C(=O)c3cccc4ccccc34)C2)cn1 (stereo not drawn)	54.0%	-18.8%	-11.1%	-0.1%	-0.3%	-10.1%
CCOC(=O)N1CCN(C(=O)COc2ccc3ccccc3c2Br)CC1	13.1µM*	-21.0%	7.3%	-8.2%	-19.7%	19.3%
Nc1ncnc2c1ncn2CCOc1ccccc1	87.0%	26.5%	-8.3%	-2.7%	-3.8%	0.2%
CC(=O)N1CCc2cc(Br)cc(S(=O)(=O)NCCCN(C)Cc3ccccc3)c21	1.8%	-21.6%	u	13.2%	10.2%	3.3%
CC(=O)O[C@H]1CC[C@@]2(C)C(=CC[C@@H]3[C@@H]4CC[C@H](c5cc(C(F)(F)F)n(C(C)=O)n5)[C@]4(C)CC[C@@H]32)C1	x	x	x	x	-5.4%	x
CCCCn1c(N)c(N(CCOC)C(=O)CSc2nnc(-c3ccc(F)cc3)n2N)c(=O)[nH]c1=O	5.4%	18.2%	15.4%	2.6%	x	-0.7%
COc1ccc(OC)c(CNc2ccc([N+](=O)[O-])cc2C)c1	44.9%	-20.6%	u	-8.9%	x	12.6µM*
Cc1oc(-c2cccs2)nc1CN1CCN(Cc2ccc(F)c(F)c2)C(CCO)C1 (stereo not drawn)	u	5.1%	u	-0.1%	-0.6%	-2.2%
Cc1cccc(-n2c(SCC(=O)N3CCCC3)nc3n[nH]c(C)c3c2=N)c1	u	-19.7%	u	4.6%	10.4%	14.2%
COc1ccc(-c2csc3ncnc(N4CCN(S(=O)(=O)c5ccc(C)cc5)CC4)c23)cc1	u	11.2µM*	11.7µM*	0.9%	x	-4.8%
O=C(O)CCC(CNS(=O)(=O)c1ccccc1)C(F)(F)F (stereo not drawn)	u	-10.0%	-8.9%	1.8%	x	0.1%
CN1C[C@H](C(=O)N[C@]2(C)O[C@@]3(O)[C@@H]4CCCN4C(=O)[C@H](Cc4ccccc4)N3C2=O)C=C2c3cccc4[nH]cc(c34)C[C@H]21	0.301µM*	x	0.301µM*	x	x	x
CCN(CC(=O)Nc1ccc2c(c1)OCCO2)C(=O)CSCC(=O)Nc1ccc(C)cc1	16.8%	u	u	x	x	11.8%
CCc1cccc2c(C(=O)CN3C(=O)NC4(CCc5ccccc54)C3=O)c[nH]c12 (stereo not drawn)	u	u	u	0.4%	x	-4.4%
COc1cccc(NC(=O)c2cc(Cl)nnc2Cl)c1	u	u	3.7µM*	-0.9%	x	14.5%
Oc1ccc(C2N=C(c3ccccc3)NC(c3ccccc3)=N2)cc1	11.7µM*	7.2%	-12.8%	-1.8%	9.3%	0.5%
Cc1nn(C)cc1CN1CCCC(C(=O)c2ccc(-c3ccccc3)cc2)C1 (stereo not drawn)	82.4%[1.15 µM]	4.47µM*	-11.4%	0.5%	-0.5%	-21.9%
Cc1ccccc1C(C(=O)NC1CCCC1)N(C(=O)CNC(=O)c1ccco1)c1cccnc1 (stereo not drawn)	134.9%[1.15 µM]	x	8.6%	0.4%	-0.9%	x
Cc1ccc(NC(=S)N(C)C)cc1C	0.0%	-8.9%	-9.5%	0.2%	1.1%	8.9%
COc1ccc(-c2csc3ncnc(N4CCN(S(=O)(=O)c5cccs5)CC4)c23)cc1	0.0%	8.91µM*	u	4.7%	x	-20.2%
C=CCc1cccc2cc(C(=O)NCc3cccnc3)c(=O)oc12	-1.7%	u	8.2%	-2.3%	-8.8%	3.9%
CC(=O)Nc1ccc(CN(C)CC2CCCN(CCc3cccc(C(F)(F)F)c3)C2)cc1 (stereo not drawn)	u	1.41µM*	4.15µM*	-5.5%	12.9%	-20.5%
SMILES	Pf growth 96h	HCV inh	Pf growth 48h	SARS PLP yeast	NS1 inh	AMA1 RON2 block
COC(=O)CN(c1cc(Cl)ccc1OC)S(=O)(=O)c1ccc(C)cc1	-13.6%	u	2.08µM*	1.5%	-8.9%	-4.3%
c1ccc(CNc2c3c(nc4ncnn24)CCCC3)nc1	8.28µM*	4.7%	7.0%	-1.3%	-1.9%	109.1%
Cc1nc(NCCc2ccc(S(N)(=O)=O)cc2)c2c(C)c(C)sc2n1	x	1µM*	u	-8.3%	2.9%	94.6%
COc1ccc(S(=O)(=O)N2CCCC2C(=O)Nc2ccc(C)cc2)cc1 (stereo not drawn)	62.4%	-23.7%	-25.7%	-0.2%	-9.5%	1.4%
CCCNC(=O)c1ccccc1NC(=O)C1=CSCCO1	14.7µM*	-11.9%	5.1%	-1.9%	3.3%	-19.6%
CN(C)CCN(C)Cc1ccccc1Sc1cccc2ccccc12	13.1µM*	11.2µM*	u	-34.6%	-42.4%	-29.3%
COc1ccc(S(=O)(=O)n2nc(-n3c(C)ccc3C)c3c(F)cccc32)cc1OC	u	u	5.86µM*	-1.6%	6.6%	-21.9%
Clc1ccccc1/C=C\c1ccnc2ccccc12	x	x	x	x	-19.1%	x
O=C(N/N=C/c1ccc(O)cc1O)NC12CC3CC(CC(C3)C1)C2	-28.4%	6.5%	u	-0.6%	1.4%	55.4%
COc1ccc(NC(=O)c2cc(-c3cc(Cl)ccc3OC)n[nH]2)c(C)c1	x	x	x	x	x	-0.3%
COc1cc(-c2c(-c3cc(OC)c(OC)c(OC)c3)noc2C)ccc1F	u	u	5.0%	-1.2%	-34.4%	-1.5%
COCCCNC(=S)Nc1ccc2nc(N3CCOCC3)cc(C)c2c1	1.7%	-29.1%	10.5%[0.00184 µM]	-0.6%	-2.9%	9.2%
O=S(=O)(c1ccc(Oc2ncnc3scc(-c4ccccc4)c23)cc1)N1CCOCC1	-8.2%	10µM*	u	u	-1.7%	-11.0%
CCOC(=O)c1cnn(-c2ccccc2)c1-n1cccc1C(=O)C(=O)Nc1ccccc1C(F)(F)F	14.7µM*	u	13.1µM*	-8.6%	11.9%	-13.9%
Cc1cccnc1-n1c(CCN2C(=O)c3ccccc3C2=O)nc2ccccc2c1=O	3.29µM*	25.4%	u	11.3%	-8.7%	18.0%
O=C1CN(C(=O)COC(=O)c2ccc(Br)o2)c2ccccc2N1	x	0.2%	x	5.6%	x	-8.8%
Cc1ccc(S(=O)(=O)N2CCCC2C(=O)Nc2ccc(O)cc2)cc1 (stereo not drawn)	5.22µM*	9.0%	-21.3%	-18.8%	4.6%	-3.3%
Cc1nn2c(NCc3ccccn3)c3c(nc2c1-c1ccccc1)CCC3	4.65µM*	-66.6%	u	-3.5%	-122.1%	50.7%
